Measurements from PubChem BioAssay (EPA / NIEHS).
Records with an inconclusive call do not appear. The source made the active and inactive calls. Rule for the calls: active = hit-call score of the fitted dose curve at least 0.9, where 1 is the maximum; inconclusive = response in the unintended direction; inactive = score below 0.9.

These compounds were tested against Caspase-1 (Homo sapiens) (UniProt P29466) (assay: NVS_ENZ_hCASP1: NovaScreen (NVS) Enzymatic Assay for human Caspase 1 (CASP1) (AID 2283132)).
Outline: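 Cell-free enzymatic assay with E. coli-expressed recombinant protein; fluorescence intensity read 1 hour after dosing. Single-concentration duplicate screen at 25 uM, then concentration-response up to 50 uM; activity fitted relative to DMSO, loss of signal meaning inhibition.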

Chain of Caspase-1 (Homo sapiens) (P29466 whole entry, looked up): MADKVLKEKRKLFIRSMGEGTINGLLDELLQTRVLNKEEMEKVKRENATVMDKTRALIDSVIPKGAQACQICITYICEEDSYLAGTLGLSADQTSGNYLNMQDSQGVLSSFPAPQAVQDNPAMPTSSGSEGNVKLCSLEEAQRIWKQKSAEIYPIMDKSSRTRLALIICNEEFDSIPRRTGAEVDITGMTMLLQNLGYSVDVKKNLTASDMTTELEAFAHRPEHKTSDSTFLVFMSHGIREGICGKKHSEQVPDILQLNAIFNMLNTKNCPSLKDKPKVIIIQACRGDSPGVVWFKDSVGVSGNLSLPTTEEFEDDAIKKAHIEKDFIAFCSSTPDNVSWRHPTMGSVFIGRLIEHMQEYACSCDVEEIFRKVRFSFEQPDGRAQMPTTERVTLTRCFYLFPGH

| SMILES | AC50 | outcome |
| --- | --- | --- |
| O=C(OC[C@H]1O[C@@H](OC(=O)c2cc(O)c(O)c(OC(=O)c3cc(O)c(O)c(O)c3)c2)[C@H](OC(=O)c2cc(O)c(O)c(OC(=O)c3cc(O)c(O)c(O)c3)c2)[C@@H](OC(=O)c2cc(O)c(O)c(OC(=O)c3cc(O)c(O)c(O)c3)c2)[C@@H]1OC(=O)c1cc(O)c(O)c(OC(=O)c2cc(O)c(O)c(O)c2)c1)c1cc(O)c(O)c(OC(=O)c2cc(O)c(O)c(O)c2)c1 | 1.14 µM (active) |  |
| O=C1c2c(O)cccc2Cc2cccc(O)c21 | 5.01 µM (active) |  |
| Nc1ccc2c(c1)C(=O)c1ccccc1C2=O |  | inactive |

These compounds were tested against human Aurora Kinase A - serine/threonine-protein Kinase 6 (AurA), AURKA (gene 6790) (UniProt O14965) (assay: NVS_ENZ_hAurA: NovaScreen (NVS) Enzymatic Assay for human Aurora Kinase A - serine/threonine-protein Kinase 6 (AurA) (AID 2283142)).
Outline: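 Cell-free enzymatic assay with human Aurora A, 1 hour after dosing. Fluorescent substrate turnover detected after electrophoretic mobility shift separation of substrate and product. Screened at 25 uM, actives retested in concentration-response up to 50 uM.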

| SMILES | outcome | AC50 |
| --- | --- | --- |
| Cc1ccc(N)cc1O | inactive |  |
| O=C(O)Cc1cc(I)c(Oc2cc(I)c(O)c(I)c2)c(I)c1 |  | 0.00511 µM (active) |
| CC1=C(/C=C/C(C)=C/C=C/C(C)=C/CO)C(C)(C)CCC1 | inactive |  |
| O=C(c1ccc(OCCN2CCCCC2)cc1)c1c(-c2ccc(O)cc2)sc2cc(O)ccc12 | inactive |  |
| CC/C(=C(\c1ccccc1)c1ccc(OCCN(C)C)cc1)c1ccccc1 | inactive |  |
| CN(C)C(=O)NC1(c2ccccc2)CCN(CCC[C@]2(c3ccc(Cl)c(Cl)c3)CCCN(C(=O)c3ccccc3)C2)CC1 | inactive |  |

These compounds were tested against human Ephrin type-A Receptor 2 (EphA2), EPHA2 (gene 1969) (UniProt P29317) (assay: NVS_ENZ_hEphA2: NovaScreen (NVS) Enzymatic Assay for human Ephrin type-A Receptor 2 (EphA2) (AID 2283155)).
Outline: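 Cell-free recombinant EphA2 kinase with specific substrate, 1 h, fluorescence with electrophoretic mobility-shift separation of substrate and product. Primary screen at 25 uM in duplicate; hits retested in singleton concentration-response up to 50 uM, referenced to DMSO.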

Chain of human Ephrin type-A Receptor 2 (EphA2), EPHA2 (gene 1969) (P29317 whole entry, looked up): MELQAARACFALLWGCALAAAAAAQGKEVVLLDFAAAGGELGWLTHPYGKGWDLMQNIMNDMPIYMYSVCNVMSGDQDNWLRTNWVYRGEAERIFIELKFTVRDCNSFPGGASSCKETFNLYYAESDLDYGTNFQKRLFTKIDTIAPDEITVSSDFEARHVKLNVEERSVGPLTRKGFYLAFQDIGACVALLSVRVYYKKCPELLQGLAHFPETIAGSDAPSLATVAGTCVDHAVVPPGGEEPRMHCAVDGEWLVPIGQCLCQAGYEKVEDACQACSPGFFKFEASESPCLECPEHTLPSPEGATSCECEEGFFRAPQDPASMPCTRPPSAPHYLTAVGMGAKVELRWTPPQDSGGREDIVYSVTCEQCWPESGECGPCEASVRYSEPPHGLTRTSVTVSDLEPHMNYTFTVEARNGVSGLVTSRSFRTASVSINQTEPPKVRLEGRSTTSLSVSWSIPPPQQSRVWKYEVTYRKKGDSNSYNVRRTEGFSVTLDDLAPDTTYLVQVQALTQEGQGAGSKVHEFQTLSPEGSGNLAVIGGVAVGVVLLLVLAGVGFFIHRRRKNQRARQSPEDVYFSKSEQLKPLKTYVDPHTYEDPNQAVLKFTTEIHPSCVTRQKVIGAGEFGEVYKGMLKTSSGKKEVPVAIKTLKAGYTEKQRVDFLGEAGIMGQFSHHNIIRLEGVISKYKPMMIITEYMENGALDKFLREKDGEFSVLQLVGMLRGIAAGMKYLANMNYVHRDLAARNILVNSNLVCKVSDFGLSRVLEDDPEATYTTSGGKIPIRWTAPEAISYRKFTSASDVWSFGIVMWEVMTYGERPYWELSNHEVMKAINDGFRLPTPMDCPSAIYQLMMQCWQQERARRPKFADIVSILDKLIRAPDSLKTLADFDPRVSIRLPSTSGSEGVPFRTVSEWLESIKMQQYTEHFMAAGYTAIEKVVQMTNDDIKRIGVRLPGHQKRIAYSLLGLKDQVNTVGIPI

| SMILES | outcome | AC50 |
| --- | --- | --- |
| CNS(=O)(=O)c1cc(C(=O)N2CCC(CCN3C4CCC3CC(n3c(C)nc5ccccc53)C4)(c3cccc(F)c3)CC2)c(Cl)cc1F (configuration not stated) | inactive |  |
| Cc1ccc(N)cc1O |  | 18.1 µM (active) |
| O=C(O)Cc1cc(I)c(Oc2cc(I)c(O)c(I)c2)c(I)c1 | inactive |  |
| CC1=C(/C=C/C(C)=C/C=C/C(C)=C/CO)C(C)(C)CCC1 | inactive |  |
| CN(C)C(=O)NC1(c2ccccc2)CCN(CCC[C@]2(c3ccc(Cl)c(Cl)c3)CCCN(C(=O)c3ccccc3)C2)CC1 | inactive |  |

These compounds were tested against human Fibroblast Growth Factor Receptor 1 (FGFR1), FGFR1 (gene 2260) (UniProt P11362) (assay: NVS_ENZ_hFGFR1: NovaScreen (NVS) Enzymatic Assay for human Fibroblast Growth Factor Receptor 1 (FGFR1) (AID 2283159);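 for AC50: hits lower the signal so potencies describe inhibitors of the kinase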).
Outline: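 Cell-free recombinant kinase with fluorescent substrate, product separated by electrophoretic mobility shift; read 1 hour after dosing, loss of signal relative to DMSO. Initial screen in duplicate at 25 uM, actives followed in concentration series.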

Chain of human Fibroblast Growth Factor Receptor 1 (FGFR1), FGFR1 (gene 2260) (P11362 whole entry, looked up): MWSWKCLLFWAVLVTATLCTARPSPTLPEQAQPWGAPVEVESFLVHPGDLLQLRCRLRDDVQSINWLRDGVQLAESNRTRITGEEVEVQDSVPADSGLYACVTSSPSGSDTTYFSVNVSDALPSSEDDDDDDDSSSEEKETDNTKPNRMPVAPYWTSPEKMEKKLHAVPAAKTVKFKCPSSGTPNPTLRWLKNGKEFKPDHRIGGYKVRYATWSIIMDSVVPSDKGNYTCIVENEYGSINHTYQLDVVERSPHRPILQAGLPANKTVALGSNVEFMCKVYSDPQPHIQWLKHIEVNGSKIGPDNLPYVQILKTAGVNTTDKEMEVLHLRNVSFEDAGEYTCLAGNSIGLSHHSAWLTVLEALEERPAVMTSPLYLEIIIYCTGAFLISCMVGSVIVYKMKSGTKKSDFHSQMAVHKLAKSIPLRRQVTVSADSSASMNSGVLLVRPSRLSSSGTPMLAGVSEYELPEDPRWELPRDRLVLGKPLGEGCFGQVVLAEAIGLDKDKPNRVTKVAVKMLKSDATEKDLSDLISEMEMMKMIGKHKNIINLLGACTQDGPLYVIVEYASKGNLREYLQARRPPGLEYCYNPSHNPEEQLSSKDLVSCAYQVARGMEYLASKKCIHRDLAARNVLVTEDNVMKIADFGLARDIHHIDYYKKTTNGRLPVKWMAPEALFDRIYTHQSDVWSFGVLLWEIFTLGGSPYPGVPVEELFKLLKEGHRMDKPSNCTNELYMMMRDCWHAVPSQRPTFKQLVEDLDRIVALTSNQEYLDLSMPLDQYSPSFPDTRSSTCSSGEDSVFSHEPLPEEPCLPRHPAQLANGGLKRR

| SMILES | outcome | AC50 |
| --- | --- | --- |
| Cc1ccc(N)cc1O | inactive |  |
| O=C(O)Cc1cc(I)c(Oc2cc(I)c(O)c(I)c2)c(I)c1 | inactive |  |
| CC1=C(/C=C/C(C)=C/C=C/C(C)=C/CO)C(C)(C)CCC1 | inactive |  |
| N=C(N)c1ccc(OCCCCCOc2ccc(C(=N)N)cc2)cc1 | inactive |  |
| O=C(c1ccc(OCCN2CCCCC2)cc1)c1c(-c2ccc(O)cc2)sc2cc(O)ccc12 |  | 36.2 µM (active) |
| Clc1cc(Cl)c2c(c1)N=C1CCCCCN1C2 | inactive |  |
| NC(=O)N(O)[C@@H]1C=C[C@H](Oc2cccc(Oc3ccc(F)cc3)c2)C1 | inactive |  |
| CC/C(=C(\c1ccccc1)c1ccc(OCCN(C)C)cc1)c1ccccc1 |  | 33.5 µM (active) |
| CN(C)C(=O)NC1(c2ccccc2)CCN(CCC[C@]2(c3ccc(Cl)c(Cl)c3)CCCN(C(=O)c3ccccc3)C2)CC1 | inactive |  |

What follows are compounds tested against human MET Proto-Oncogene, Receptor Tyrosine Kinase (MET), MET (gene 4233) (UniProt P08581) (assay: NVS_ENZ_hMet: NovaScreen (NVS) Enzymatic Assay for human MET Proto-Oncogene, Receptor Tyrosine Kinase (MET) (AID 2283180)).
Outline: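 Cell-free MET kinase assay using recombinant protein and fluorescent substrate, with mobility-shift separation; read 1 h after dosing. Primary duplicate at 25 uM; actives in singleton concentration-response to 50 uM maximum. Signal loss versus DMSO.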

Chain of human MET Proto-Oncogene, Receptor Tyrosine Kinase (MET), MET (gene 4233) (P08581 whole entry, looked up): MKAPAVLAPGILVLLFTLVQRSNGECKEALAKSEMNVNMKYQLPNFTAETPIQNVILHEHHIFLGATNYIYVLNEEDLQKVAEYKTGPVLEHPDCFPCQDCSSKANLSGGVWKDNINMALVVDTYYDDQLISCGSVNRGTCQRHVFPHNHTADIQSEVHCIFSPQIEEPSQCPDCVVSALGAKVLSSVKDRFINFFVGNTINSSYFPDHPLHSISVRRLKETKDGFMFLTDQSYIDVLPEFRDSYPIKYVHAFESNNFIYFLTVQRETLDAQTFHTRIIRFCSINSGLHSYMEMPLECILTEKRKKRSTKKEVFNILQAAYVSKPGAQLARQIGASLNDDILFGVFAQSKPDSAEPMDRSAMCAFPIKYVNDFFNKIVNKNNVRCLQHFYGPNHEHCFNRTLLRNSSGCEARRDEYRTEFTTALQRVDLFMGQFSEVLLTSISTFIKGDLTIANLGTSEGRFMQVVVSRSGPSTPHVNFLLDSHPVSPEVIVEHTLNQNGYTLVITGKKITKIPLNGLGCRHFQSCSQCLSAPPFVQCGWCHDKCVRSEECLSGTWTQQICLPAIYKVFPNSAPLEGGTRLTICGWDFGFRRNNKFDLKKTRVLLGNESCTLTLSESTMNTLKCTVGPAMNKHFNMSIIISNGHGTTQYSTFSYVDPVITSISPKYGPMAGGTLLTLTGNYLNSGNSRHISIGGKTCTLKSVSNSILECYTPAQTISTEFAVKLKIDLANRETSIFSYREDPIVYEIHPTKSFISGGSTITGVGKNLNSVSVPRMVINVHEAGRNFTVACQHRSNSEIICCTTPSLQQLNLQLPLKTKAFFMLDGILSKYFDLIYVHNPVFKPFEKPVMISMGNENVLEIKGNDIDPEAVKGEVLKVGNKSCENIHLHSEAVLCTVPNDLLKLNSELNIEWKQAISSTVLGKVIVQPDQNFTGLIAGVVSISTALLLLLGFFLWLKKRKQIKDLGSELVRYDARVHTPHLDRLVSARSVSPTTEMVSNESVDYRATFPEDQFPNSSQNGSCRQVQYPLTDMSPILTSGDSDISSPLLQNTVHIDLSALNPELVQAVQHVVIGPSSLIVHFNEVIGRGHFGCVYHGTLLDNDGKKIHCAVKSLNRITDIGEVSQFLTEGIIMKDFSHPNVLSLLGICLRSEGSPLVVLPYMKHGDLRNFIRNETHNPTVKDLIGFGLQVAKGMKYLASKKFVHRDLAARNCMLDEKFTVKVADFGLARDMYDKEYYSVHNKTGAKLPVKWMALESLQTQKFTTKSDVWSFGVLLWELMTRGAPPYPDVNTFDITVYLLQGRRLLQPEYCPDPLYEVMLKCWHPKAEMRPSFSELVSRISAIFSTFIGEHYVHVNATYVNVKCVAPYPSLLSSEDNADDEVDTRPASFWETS

| SMILES | outcome | AC50 |
| --- | --- | --- |
| CNS(=O)(=O)c1cc(C(=O)N2CCC(CCN3C4CCC3CC(n3c(C)nc5ccccc53)C4)(c3cccc(F)c3)CC2)c(Cl)cc1F (configuration not stated) | inactive |  |
| Cc1ccc(N)cc1O | inactive |  |
| O=C(O)Cc1cc(I)c(Oc2cc(I)c(O)c(I)c2)c(I)c1 |  | 26.7 µM (active) |
| CCc1nc(N)nc(N)c1-c1ccc(Cl)cc1 | inactive |  |
| CC/C(=C(\c1ccccc1)c1ccc(OCCN(C)C)cc1)c1ccccc1 | inactive |  |

What follows are compounds tested against human Matrix Metalloproteinase-1 (MMP1), MMP1 (gene 4312) (UniProt P03956) (assay: NVS_ENZ_hMMP1: NovaScreen (NVS) Enzymatic Assay for human Matrix Metalloproteinase-1 (MMP1) (AID 2283181)).
Outline: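 Human MMP1 enzyme activity measured by fluorescence 1 h after dosing, cell-free, with a specific substrate. Screened in duplicate at 25 uM; hits (e.g. 30% inhibition) run in concentration-response up to 50 uM; loss of signal versus DMSO.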

| SMILES | AC50 | outcome |
| --- | --- | --- |
| CNS(=O)(=O)c1cc(C(=O)N2CCC(CCN3C4CCC3CC(n3c(C)nc5ccccc53)C4)(c3cccc(F)c3)CC2)c(Cl)cc1F (configuration not stated) | 16.7 µM (active) |  |
| O=c1[nH]c2ccc(S(=O)CCN3CCC(Cc4ccc(F)cc4)CC3)cc2o1 (configuration not stated) |  | inactive |
| O=C1c2c(O)cccc2Cc2cccc(O)c21 | 15.7 µM (active) |  |
| COc1ccc2cc(S(=O)(=O)N[C@H](CC(=O)N[C@H](Cc3ccc(CN4[C@H](C)CCC[C@@H]4C)cc3)C(=O)N(C)C(C)C)c3ccc4c(c3)OCO4)ccc2c1 |  | inactive |
| CCOC(=O)O[C@H](C)OC(=O)c1ccc2c(c1)cc(C(=O)NC1CCN(C(C)C)CC1)n2Cc1cc(-c2ccc(Cl)s2)on1 |  | inactive |

What follows are compounds tested against human p21 Activated Kinase 4 (PAK4), PAK4 (gene 10298) (UniProt O96013) (assay: NVS_ENZ_hPAK4: NovaScreen (NVS) Enzymatic Assay for human p21 Activated Kinase 4 (PAK4) (AID 2283189)).
Outline: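 Cell-free recombinant human PAK4 activity assay; fluorescent substrate and product separated by electrophoretic mobility shift, read 1 h after dosing. Initially tested in duplicate at 25 uM, relative to DMSO baseline.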

Chain of human p21 Activated Kinase 4 (PAK4), PAK4 (gene 10298) (O96013 whole entry, looked up): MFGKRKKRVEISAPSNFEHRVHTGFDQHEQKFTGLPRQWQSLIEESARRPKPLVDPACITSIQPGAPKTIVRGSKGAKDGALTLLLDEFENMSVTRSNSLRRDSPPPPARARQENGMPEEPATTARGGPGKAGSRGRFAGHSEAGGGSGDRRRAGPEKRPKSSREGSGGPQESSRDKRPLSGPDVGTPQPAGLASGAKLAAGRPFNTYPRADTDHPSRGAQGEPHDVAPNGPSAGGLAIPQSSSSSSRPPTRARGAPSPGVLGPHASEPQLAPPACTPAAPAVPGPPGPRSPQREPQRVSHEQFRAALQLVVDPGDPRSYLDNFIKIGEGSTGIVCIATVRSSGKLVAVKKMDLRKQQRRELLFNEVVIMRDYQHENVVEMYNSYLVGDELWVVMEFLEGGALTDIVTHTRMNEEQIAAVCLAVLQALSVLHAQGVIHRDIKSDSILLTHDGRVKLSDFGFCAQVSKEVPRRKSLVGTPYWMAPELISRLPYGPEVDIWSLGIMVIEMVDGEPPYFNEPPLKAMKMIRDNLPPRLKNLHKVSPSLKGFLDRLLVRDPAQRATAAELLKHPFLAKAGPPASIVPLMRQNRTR

| SMILES | outcome |
| --- | --- |
| O=C(O)Cc1cc(I)c(Oc2cc(I)c(O)c(I)c2)c(I)c1 | inactive |
| O=C(c1ccc(OCCN2CCCCC2)cc1)c1c(-c2ccc(O)cc2)sc2cc(O)ccc12 | inactive |
| COc1ccc(-n2nc(C(F)F)cc2-c2ccc(S(C)=O)cc2)cc1 (configuration not stated) | inactive |
| CCOC(=O)CCC(=O)OCC | inactive |
| CC/C(=C(\c1ccccc1)c1ccc(OCCN(C)C)cc1)c1ccccc1 | inactive |
| CN(C)C(=O)NC1(c2ccccc2)CCN(CCC[C@]2(c3ccc(Cl)c(Cl)c3)CCCN(C(=O)c3ccccc3)C2)CC1 | inactive |

The compounds below were run against human Raf-1 Proto-Oncogene, serine/threonine Kinase (RAF1), RAF1 (gene 5894) (UniProt P04049) (assay: NVS_ENZ_hRAF1: NovaScreen (NVS) Enzymatic Assay for human Raf-1 Proto-Oncogene, serine/threonine Kinase (RAF1) (AID 2283216)).
Outline: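 Cell-free recombinant kinase with specific fluorescent substrate, product separated by electrophoretic mobility shift; read 1 h after dosing. Primary screen at 25 uM in duplicate; hits then run in concentration-response up to 50 uM, fitted as loss of signal versus DMSO.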

Chain of human Raf-1 Proto-Oncogene, serine/threonine Kinase (RAF1), RAF1 (gene 5894) (P04049 whole entry, looked up): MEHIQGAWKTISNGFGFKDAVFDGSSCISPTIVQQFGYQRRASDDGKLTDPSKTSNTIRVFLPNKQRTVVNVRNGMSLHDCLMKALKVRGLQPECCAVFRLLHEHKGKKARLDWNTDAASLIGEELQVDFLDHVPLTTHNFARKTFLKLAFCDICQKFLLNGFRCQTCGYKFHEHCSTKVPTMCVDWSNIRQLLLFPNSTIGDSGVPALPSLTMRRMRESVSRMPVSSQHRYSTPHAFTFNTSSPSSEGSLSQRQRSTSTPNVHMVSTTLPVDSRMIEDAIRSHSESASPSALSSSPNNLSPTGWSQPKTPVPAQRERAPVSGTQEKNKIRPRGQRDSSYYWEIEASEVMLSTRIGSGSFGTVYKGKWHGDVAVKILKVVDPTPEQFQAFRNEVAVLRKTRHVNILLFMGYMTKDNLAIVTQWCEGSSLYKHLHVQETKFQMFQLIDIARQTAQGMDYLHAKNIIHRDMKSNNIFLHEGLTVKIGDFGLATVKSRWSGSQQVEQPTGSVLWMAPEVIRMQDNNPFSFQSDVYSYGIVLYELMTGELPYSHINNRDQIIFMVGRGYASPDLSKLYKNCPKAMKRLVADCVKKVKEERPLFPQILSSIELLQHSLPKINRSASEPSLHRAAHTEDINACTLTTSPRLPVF

| SMILES | outcome |
| --- | --- |
| Cc1ccc(N)cc1O | inactive |
| O=C(O)Cc1cc(I)c(Oc2cc(I)c(O)c(I)c2)c(I)c1 | inactive |
| Cn1c(=O)cc(Oc2ccc(F)cc2F)c2cnc(NCC(C)(C)O)nc21 | inactive |
| Clc1cc(Cl)c2c(c1)N=C1CCCCCN1C2 | inactive |

Each compound was assayed against human Tyrosine Protein Kinase Receptor Tie-2 (Tie2), TEK (gene 7010) (UniProt Q02763) (assay: NVS_ENZ_hTie2: NovaScreen (NVS) Enzymatic Assay for human Tyrosine Protein Kinase Receptor Tie-2 (Tie2) (AID 2283225)).
Outline: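 Recombinant human Tie2 kinase activity was read cell-free by fluorescence with electrophoretic mobility shift, 1 hour after dosing. The screen used 25 uM in duplicate, then concentration-response up to 50 uM. Signal loss was scored against DMSO.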

| SMILES | outcome | AC50 |
| --- | --- | --- |
| Cc1ccc(N)cc1O | inactive |  |
| O=C(O)Cc1cc(I)c(Oc2cc(I)c(O)c(I)c2)c(I)c1 | inactive |  |
| O=C(c1ccc(OCCN2CCCCC2)cc1)c1c(-c2ccc(O)cc2)sc2cc(O)ccc12 |  | 31 µM (active) |
| CC/C(=C(\c1ccccc1)c1ccc(OCCN(C)C)cc1)c1ccccc1 | inactive |  |
